Screening data deposited in PubChem by National Center for Advancing Translational Sciences (NCATS).
Most compounds without a hit are left out; they make up all but 7.9% or so of the library.
MCF10A rereplic = inducers of DNA re-replication in MCF 10A breast cells; MCF 10A DNA re-replication, Hoechst nuclear intensity, 48 h; Potency, µM (doses to about 46.1 µM), for the others: top-dose activity, positive = re-replication, hits mostly activators; 350,000 tested, 2.9% active; also: % of control where 0% means no effect; nearly all actives have a fitted effect of over 50% in size
HT1080 IDH1KD tx = HT-1080 IDH1 knockdown cell toxicity (counter line) | 360,000 tested, 2% active | AID 686971 | Potency, µM (titrated, usually from 46.1 µM), for inactives: top-dose activity, negative = toxicity, usual class: cytotoxic | HT-1080 IDH1 knockdown viability, ATP luminescence, 48 h;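 also: 0% = DMSO wells and -100% = cell-free medium wells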
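Using the IDH1-knockdown HT-1080 line run in the same batch and compound series as the NT line, viability after 48 h at 37 °C was determined by CellTiter-Glo luminescence and expressed as % activity.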
HT1080-NT tox = kills 2HG-producing HT-1080-NT fibrosarcoma cells; HT-1080-NT fibrosarcoma viability, CellTiter-Glo ATP luminescence, 48 h; 360,000 tested, 1.6% active; Potency, µM (doses to about 46.1 µM), for the others: top-dose activity, negative = less viability, actives largely listed as cytotoxic; AID 686970;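 also: NT is the 2HG producing partner of a matched IDH1 knockdown line; 0% = DMSO-treated cells and -100% = media-only wells without cells; nearly all actives have a fitted effect of over 55% in size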
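750 cells/well, RPMI + 5% FBS; 2 h settle, compound pin-transfer, 48 h at 37 degrees C. CellTiter-Glo 10 min RT, luminescence. Normalized to DMSO and media-only wells.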
KB-3-1 tox = KB-3-1 parental cell cytotoxicity | KB-3-1 viability, CellTiter-Glo ATP luminescence, 72 h | Potency, µM (titrated, usually from 46.1 µM), most hits filed as cytotoxic | 400,000 tested, 1.4% active; also: % is scaled to controls: 0 for no effect and ±100 for the full control effect; nearly all actives have a fitted effect of over 60% in size
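Parental KB-3-1 viability, qHTS format: 72 h compound exposure, 37 °C; CellTiter-Glo; media-only wells and DMSO plates as controls; concentration-effect fits on corrected data.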
SW480 rereplic = DNA re-replication induction in SW480 cells | SW480 DNA re-replication, Hoechst DNA content imaging, 48 h | Potency, µM (top dose mostly 46.1 µM), inactives show at the top dose re-replication activation, hits mostly activators | 340,000 tested, 1.8% active; also: % of control where 0% means no effect; nearly all actives have a fitted effect of over 55% in size
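Readout is total intensity of Hoechst-stained nuclei, excited at 405 nm and collected at 500-530 nm. Compound treatment lasted 48 hr at 37 C in 5% CO2 before staining.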
KB-V1 MDR tox = KB-V1 MDR subline cytotoxicity; KB-V1 MDR cells viability, CellTiter-Glo, 72 h; Potency, µM (top dose mostly 46.1 µM), most hits filed as cytotoxic; 400,000 tested, 3.4% active; AID 1347076; also: % is scaled to controls: 0 for no effect and ±100 for the full control effect; nearly all actives have a fitted effect of over 60% in size
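Compound-treated KB-V1 multidrug-resistant cells, 72 h, 37 degrees C; viability by CellTiter-Glo. Fitted qHTS curves give the values.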
* hit, by the source's call; i = inactive; ? = inconclusive; / = not tested or not shown. Calls follow the shape of the dose curve; as a rule, active = well fitted curve in the direction sought with a large enough effect; inconclusive = small, poorly fitted or top-dose-only effect, or another doubt; inactive = no such curve, though single readings can be large; an effect the other way counts as inactive or inconclusive. Potency is read from the fitted curve at half-maximal effect.

SMILES	MCF10A rereplic	HT1080 IDH1KD tx	HT1080-NT tox	KB-3-1 tox	SW480 rereplic	KB-V1 MDR tox
O=C(Nc1ccccc1)C1=C[C@H](c2ccc(C(F)(F)F)cc2)C[C@H](OCc2ccc(CO)cc2)O1	26µM*	-15%	?	i	1%	i
O=C1c2ccccc2C(=O)N1CCc1csc(-c2cccc(F)c2)n1	?	-10%	-7%	i	1%	16µM*
Cc1noc(C)c1S(=O)(=O)N(CC(=O)Nc1ccc(C(F)(F)F)cc1)c1ccc(C(C)C)cc1	/	/	/	i	/	i
COc1cccc(CC(=O)Nc2ccc3c(c2)c(=O)n(C)n3-c2ccc(C(C)(C)C)cc2)c1	/	-26%	?	i	/	i
CCn1cc(C(=O)NCc2ccncc2)c(=O)c2cc(F)c(N3CCN(C(=O)c4ccco4)CC3)cc21	?	-26%	-4%	i	-5%	i
Cc1c(/C=C/C(=O)c2cccs2)cnn1C	21µM*	-4%	-11%	i	?	i
CCSc1ccc2c(c1)N(CCCN1CCN(C)CC1)c1ccccc1S2	?	?	18µM*	i	-10%	i
CC(=O)N1c2ccccc2N(Cc2ccc(C)cc2C)C(=O)C1(C)C	12µM*	16µM*	?	4.1µM*	18µM*	?
Cc1cc(C)nc(-n2nc(C)cc2NC(=O)CN2CCc3ccccc3C2)n1	?	1.6µM*	?	i	12%	?
CC(C)(C)[C@H](N)C(=O)N[C@H]1CCC2C3CC=C4C[C@@H](O)CC[C@]4(C)C3CC[C@@]21C (some centres not stated)	16µM*	?	?	?	4.6µM*	?
N#Cc1ccccc1Sc1ccccc1C(=O)Nc1ccc2ccccc2c1	?	-18%	-13%	i	6%	i
COc1ccccc1C(=O)Nc1ccc2ccccc2c1	6%	-22%	-2%	i	-6%	i
Cc1ccc(C(=O)Nc2cccc(S(=O)(=O)N(C)c3ccccc3)c2)o1	7%	10%	2%	i	-1%	16µM*
COCCCn1c(C(=O)NCCN2CCOCC2)cc2c(=O)n3ccccc3nc21	14%	-4%	0%	i	-6%	i
OCCCNc1cc(-c2ccnc(Nc3cccc(Cl)c3)n2)ccn1	?	?	-45%	?	?	0.13µM*
O=C(CSc1n[nH]c(-c2ccccc2)n1)N1CCN(c2ccccc2F)CC1	/	/	/	i	/	i
CCOc1ccc(CNC(=O)c2ccc(Sc3ccc(Cl)cc3)c(NC(C)=O)c2)cc1	?	?	-22%	?	4%	8.2µM*
Cc1ccc(N(CC(=O)Nc2ccccc2-c2ccccc2)S(=O)(=O)c2ccccc2)c(C)c1	21µM*	-12%	-6%	i	5%	i
Cc1cc(C)cc(OCC(=O)Nc2nc3c(s2)CC(C(C)(C)C)CC3)c1 (configuration not stated)	/	/	/	i	/	i
CCOC(=O)Cn1c(S(=O)(=O)Cc2ccc(F)cc2)nc(-c2ccccc2)c1-c1ccccc1	-3%	6.3µM*	?	i	-1%	i
Cc1cc(C)cc(OCCOCCn2c(-c3ccc(Cl)cc3)nc3ccccc3c2=O)c1	/	/	/	i	/	i
Cc1ccc2occ(CN3CCN(c4ccccc4)CC3)c(=O)c2c1	?	?	-6%	i	-3%	23µM*
COC(=O)CNC(c1ccccc1)c1cc(Br)ccc1NC(=O)CCN1CCOCC1 (configuration not stated)	18µM*	?	-22%	i	?	?
COc1ccc(-c2nc3cc(C(C)C)ccc3o2)cc1NC(=O)COc1ccc(C)cc1C	/	/	/	i	/	i
CC(=O)C1CCC2C3CC=C4CC(SC(=N)N)CCC4(C)C3CCC12C (configuration not stated)	?	?	?	?	?	23µM*
SMILES	MCF10A rereplic	HT1080 IDH1KD tx	HT1080-NT tox	KB-3-1 tox	SW480 rereplic	KB-V1 MDR tox
NNc1nc(-c2ccccc2)nc2sc3c(c12)CCCC3	22%	-11%	-18%	i	-17%	?
CCc1cc(=O)oc2cc(OCC(=O)NCc3ccccn3)ccc12	?	1%	3%	i	12µM*	i
CN(C1CCCCC1)S(=O)(=O)c1ccc2c(c1)c(=O)c(C(=O)NCc1ccc(F)cc1)cn2C	/	/	/	i	/	i
Cc1cccc(C)c1OCc1cc(C(=O)N2CCN(c3ccc(F)cc3)CC2)no1	?	-15%	-4%	i	3%	i
CC(=O)c1c2c3c(c(Br)ccc3n(C)c1=O)C(=O)c1ccccc1-2	15%	15%	20%	i	-1%	?
CCCCOc1ccc(C(=O)C(CN2CCOCC2)c2ccccc2)cc1 (configuration not stated)	?	16µM*	13µM*	?	15µM*	?
COCCn1c(SCC(=O)Nc2ccc(S(=O)(=O)N3CCOCC3)cc2)nc2ccccc21	16%	6%	10%	i	-2%	5.2µM*
Cc1cc(C)c(CN2CCC(CO)(CCOc3ccccc3)CC2)cc1C	?	?	?	i	?	i
COc1ccc(CN(C)C(C)C(=O)Nc2ccc([N+](=O)[O-])cc2Cl)cc1OC (configuration not stated)	18%	-14%	-12%	i	?	5.2µM*
CCOc1ccccc1NC(=O)Nc1nnc(N2CCCC(C)C2)s1 (configuration not stated)	/	/	/	i	/	i
O=S(=O)(c1ccc(Cl)cc1)c1nc(-c2cccs2)oc1N1CCCCC1	/	/	/	i	/	?
COc1ccccc1CNc1ncc(-c2ccc(F)cc2)n1C	1%	-7%	-13%	i	-40%	i
Fc1ccc(-c2nn3c(C4COc5ccccc5O4)nnc3s2)cc1 (configuration not stated)	0%	3%	2%	i	0%	?
CC(Sc1nc(-c2ccccc2)cc(C(F)(F)F)n1)C(=O)N1CCCCC1 (configuration not stated)	21µM*	2%	-3%	i	?	?
Cn1c(C(=O)NCCN2CCOCC2)cc2c(=O)n3ccccc3nc21	?	7%	13%	i	?	i
Cc1ccc2c(=O)cc(C(=O)Nc3sc4c(c3C(=O)NCc3ccco3)CCCC4)oc2c1C	/	/	/	i	/	?
Cc1cc(C)c(NC(=O)Cn2nc(-c3ccncc3)ccc2=O)c(C)c1	/	/	/	i	/	i
CCc1c(C(=O)NCCc2ccc(OC)c(OC)c2)[nH]c(C)c1C(C)=O	19%	?	?	i	-1%	15µM*
NC(Cc1ccc(C(F)(F)F)cc1)c1csc(NC(=O)NCCc2ccccc2)n1 (configuration not stated)	/	18µM*	23µM*	?	/	i
